High-throughput results as filed in PubChem BioAssay.
Pf apPOL block = Pf-apPOL DNA polymerase inhibition; Recombinant Pf-apPOL, molecular beacon fluorescence, 1.5 h; inhibition, % at 10 µM; 0.25% of 210,000 active
mHTT-CaM PPI inh = inhibitors of human mutant huntingtin-calmodulin interaction | P42858 | 3.6% of 190,000 active | AlphaScreen His-mHTT/GST-CaM binding, luminescence | inhibition, % at 15 µM;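 also: 0% = both proteins with DMSO and 100% = one protein alone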
* hit, by the source's call. This is one part of a sample in which hits are shown more often than they occur. Rule as the data show it: active = inhibition above about 50%; inactive = the rest.

What do the screens show for `Fc1ccc(CN2CCc3nc(Nc4ccc5c(c4)OCO5)ncc3C2)c(F)c1`?
Pf apPOL block: -1.3; mHTT-CaM PPI inh: 12.2

How did CCOc1ccc(CN2CCc3nc(Nc4ccccc4)ncc3C2)cc1OC do in these assays?
Pf apPOL block: -2.2; mHTT-CaM PPI inh: -6.4

What do the screens show for `S=c1sc2c(N3CCc4ccccc43)ncnc2n1-c1ccccc1`?
mHTT-CaM PPI inh: -2.2

How did O=C(c1cccs1)N1CCCC(c2ccnc(Nc3ccccc3)n2)C1 (stereo unspecified) do in these assays?
Pf apPOL block: 0.2; mHTT-CaM PPI inh: 61.3*

What do the screens show for `CCCc1cc(=O)n(-c2ccc([N+](=O)[O-])cc2)[nH]1`?
Pf apPOL block: -1.3; mHTT-CaM PPI inh: 51.8*

How did COc1ccc(Cl)cc1NC(=O)CSc1nccn1-c1cccc(C)c1C do in these assays?
Pf apPOL block: 3.8; mHTT-CaM PPI inh: 56.0*

Results for O=C(c1ccc([N+](=O)[O-])cc1)N1CCN(Cc2ccccc2F)CC1 ?
Pf apPOL block: -14.1; mHTT-CaM PPI inh: -4.8

How did CC1=NN(c2ccccc2)C(=O)/C1=C/C=C/c1ccccc1 do in these assays?
Pf apPOL block: -1.6; mHTT-CaM PPI inh: 71.0*

How did CCC(C)NC(=O)C1CCN(c2ccc(F)cc2C)C1=O (stereo unspecified) do in these assays?
Pf apPOL block: -3.4; mHTT-CaM PPI inh: -3.5

Results for CCN(CC)c1ccc(Nc2nc(-c3c(C)nc4ccccn34)cs2)cc1 ?
Pf apPOL block: 63.5*; mHTT-CaM PPI inh: 97.2*

How did Cc1cc(C)cc(S(=O)(=O)NCCC2CCN(C(=O)c3ccccc3)CC2)c1 do in these assays?
Pf apPOL block: -4.7; mHTT-CaM PPI inh: 26.8

Results for Cc1nnc(N2C(=O)C(O)=C(C(=O)c3cccs3)C2c2ccccc2F)s1 (stereo unspecified) ?
Pf apPOL block: -7.9; mHTT-CaM PPI inh: 31.4

What do the screens show for `O=S(=O)(Nc1ccc(Nc2ccccc2)cc1)c1ccc(F)cc1`?
Pf apPOL block: -3.2; mHTT-CaM PPI inh: 69.3*

What do the screens show for `COC(=O)c1ccc(N2CCN(C(C)C)CC2)c(NC(=O)c2ccc(F)cc2)c1`?
Pf apPOL block: -2.0; mHTT-CaM PPI inh: -4.5

How did N#Cc1c2c(c(NCCN3CCOCC3)n3c1nc1ccccc13)CCCC2 do in these assays?
Pf apPOL block: -1.1; mHTT-CaM PPI inh: -4.0

How did Cc1ccccc1C1C2=C(CC(C)(C)CC2=O)NC2=C1C(=O)CC(C)(C)C2 do in these assays?
Pf apPOL block: -8.5; mHTT-CaM PPI inh: 1.5

Results for CCOc1ccccc1CN1CCC(C(O)c2ccccn2)CC1 (stereo unspecified) ?
Pf apPOL block: -9.8; mHTT-CaM PPI inh: 4.0

What do the screens show for `COc1cccc(C2C3=C(Nc4ncnn42)c2ccccc2OC3c2ccccc2OC)c1` (stereo unspecified)?
Pf apPOL block: -6.8; mHTT-CaM PPI inh: 64.0*

How did O=C1NC2(CCN(Cc3ccccc3)CC2)N=C1c1cccc(Cl)c1 do in these assays?
Pf apPOL block: -2.5; mHTT-CaM PPI inh: 9.6

How did OC(COCCC12CC3CC(CC(C3)C1)C2)CN1CCN(c2ccccc2F)CC1 (stereo unspecified) do in these assays?
Pf apPOL block: 5.1; mHTT-CaM PPI inh: 53.3*

What do the screens show for `COc1ccc(-c2cc(-c3c(O)c(OC)c4occc4c3OC)[nH]n2)cc1OC`?
Pf apPOL block: -1.7; mHTT-CaM PPI inh: 85.8*

Results for CN(Cc1ccccc1)C(=O)c1cc2cn(C3CC3)cc2s1 ?
Pf apPOL block: 2.2; mHTT-CaM PPI inh: 94.8*

What do the screens show for `COc1ccc(-c2nc3n(n2)C(c2ccc(OC)c(OC)c2)C2=C(CCCC2=O)N3)cc1` (stereo unspecified)?
Pf apPOL block: -0.8; mHTT-CaM PPI inh: 16.3

Results for CC/C(=C\c1ccccc1)c1cccc2oc3ccccc3c12 ?
Pf apPOL block: 1.4; mHTT-CaM PPI inh: -11.6

Results for COc1ccc(C=C2Oc3c(ccc4c3CN(Cc3ccccn3)CO4)C2=O)c(OC)c1 ?
Pf apPOL block: -89.2; mHTT-CaM PPI inh: 100.2*

How did COc1cccc(C=C2Oc3c(ccc4c3CN(c3ccc5c(c3)OCCO5)CO4)C2=O)c1OC do in these assays?
Pf apPOL block: -2.9; mHTT-CaM PPI inh: 77.3*

How did S=c1sc2c(Cl)ncnc2n1-c1ccccc1 do in these assays?
mHTT-CaM PPI inh: 82.9*

How did CN1C(=O)/C(=C\c2nc3ccccc3c(=O)[nH]2)c2ccccc21 do in these assays?
Pf apPOL block: -0.8; mHTT-CaM PPI inh: -2.0

What do the screens show for `COc1ccc(Nc2nc(N(C)C)nc3nccnc23)cc1`?
Pf apPOL block: -20.5; mHTT-CaM PPI inh: 54.9*

How did Cc1ccc(C)c(-c2csc(Nc3ncccn3)n2)c1 do in these assays?
Pf apPOL block: -7.1; mHTT-CaM PPI inh: 2.0

Results for CCNC(=O)N1CCN(c2nc(C)nc(CC)c2Cc2cccc(C)c2)CC1 ?
Pf apPOL block: 0.4; mHTT-CaM PPI inh: 0.1

Results for CC(C)C(=O)N1N=C(c2ccc([N+](=O)[O-])cc2)CC1(O)C(F)(F)F (stereo unspecified) ?
Pf apPOL block: -3.2; mHTT-CaM PPI inh: 0.0

How did CCc1ccc(NC(=O)CSc2nnc(-c3ccco3)c(-c3ccco3)n2)cc1 do in these assays?
Pf apPOL block: -0.5; mHTT-CaM PPI inh: 92.0*

Results for O=C1NN(c2ccc(Br)cc2)C(=O)/C1=C/c1cc([N+](=O)[O-])ccc1Cl ?
Pf apPOL block: 0.7; mHTT-CaM PPI inh: 89.0*

What do the screens show for `CC(C)c1cc(C2CCCN2C(=O)c2cc(C(F)(F)F)nn2C)no1` (stereo unspecified)?
Pf apPOL block: -1.3; mHTT-CaM PPI inh: -0.3

What do the screens show for `Cc1ccnc(N2CCCC(C(=O)Nc3ccccc3Cl)C2)n1` (stereo unspecified)?
Pf apPOL block: 1.6; mHTT-CaM PPI inh: -0.8

What do the screens show for `CCC(=O)N1CCCC2(C1)N=C(c1ccccc1)C(=O)N2` (stereo unspecified)?
Pf apPOL block: -1.4; mHTT-CaM PPI inh: -2.9

What do the screens show for `CCN(C)c1nc(N2CCOCC2)nc2c1CNCC2`?
Pf apPOL block: -5.6; mHTT-CaM PPI inh: -1.7

Results for COc1cccc(/C=C2\C(=O)NN(c3ccc(F)c(Cl)c3)C2=O)c1O ?
Pf apPOL block: 6.9; mHTT-CaM PPI inh: 7.0

Results for COc1c(Br)cc(Br)cc1C=C1C(=O)c2ccccc2C1=O ?
Pf apPOL block: -10.3; mHTT-CaM PPI inh: 12.0

How did Cc1ncsc1CN1CCCC(c2nc(-c3ccc(F)cc3)n[nH]2)C1 (stereo unspecified) do in these assays?
Pf apPOL block: 4.7; mHTT-CaM PPI inh: 26.9

What do the screens show for `Cc1ccc2nc(C)cc(C(=O)NC(C)C)c2c1`?
Pf apPOL block: -3.0; mHTT-CaM PPI inh: -2.3

Results for CCO/C=C1\c2cc([N+](=O)[O-])ccc2-c2c1cc([N+](=O)[O-])cc2[N+](=O)[O-] ?
Pf apPOL block: -5.4; mHTT-CaM PPI inh: 74.0*

What do the screens show for `Cc1ccc(Nc2nc(-c3c(C)nc4ncccn34)cs2)cc1`?
Pf apPOL block: -1.0; mHTT-CaM PPI inh: 80.0*

How did CN(C)C(=O)c1cc2c(s1)CCC(C(=O)NCc1ccc(C(F)(F)F)cc1)C2 (stereo unspecified) do in these assays?
Pf apPOL block: -4.1; mHTT-CaM PPI inh: 8.7

How did OC(CSc1ccccc1)CN1CCN(c2nccc(C(F)(F)F)n2)CC1 (stereo unspecified) do in these assays?
Pf apPOL block: -11.1

Results for CCNc1cc(N2CCC(CCC(=O)N3CCN(C(=O)OCC)CC3)CC2)ncn1 ?
Pf apPOL block: 8.9; mHTT-CaM PPI inh: 0.7

What do the screens show for `CS(=O)(=O)N/N=C/c1cc(Cl)cc(Br)c1O`?
mHTT-CaM PPI inh: inactive

What do the screens show for `N=c1oc2ccc(Br)cc2cc1C(=O)Nc1ccc(F)cc1`?
Pf apPOL block: -2.3; mHTT-CaM PPI inh: 2.0

Results for Cn1nc(COCc2ccccc2)c2c1CCN(C(=O)COc1ccccc1)C2 ?
Pf apPOL block: -11.6; mHTT-CaM PPI inh: -4.0
